The record followed here is PubChem BioAssay (NCI).

SMILES strings stand for the structures. About 83,000 compounds went through this panel and 20% of them were active in at least one assay; those are over-represented in the sample as a whole.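 A percent growth of 40 corresponds to 60% growth inhibition; 0 means no net growth; -100 means all cells died. Active threshold: below 10.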 Unmarked numbers belong to inactive results. Active and inactive are the calls of the source.

Experiment in all cases: NCI-60 one-dose screen, 48 h (100 = growth as untreated, 0 = no growth, -100 = all killed)
One assay concerns RPMI-8226 leukemia. The note with it: 10 µM unless noted.
Another assay deals with OVCAR-8 ovarian. Conditions: 10 µM unless noted.
The next assay has as its system OVCAR-5 ovarian. Conditions: 10 µM unless noted.
A further assay relates to OVCAR-4 ovarian. The note with it: 10 µM unless noted.
The next assay has as its system SK-OV-3 ovarian. The note with it: 10 µM unless noted.
In a further assay the test system is IGROV1 ovarian. Conditions: 10 µM unless noted.
A further assay deals with OVCAR-3 ovarian. The note with it: 10 µM unless noted.
A further assay has as its system HS 578T breast. Conditions: 10 µM unless noted.
Another assay deals with NCI/ADR-RES ovarian. Conditions: 10 µM unless noted.
A further assay concerns T-47D breast. The note with it: 10 µM unless noted.
For another assay, the system named is BT-549 breast. Conditions: 10 µM unless noted.
For another assay, the system named is MDA-MB-435 melanoma. The note with it: 10 µM unless noted.
For the next assay, the system named is SW-620 colon. The note with it: 10 µM unless noted.
The test system of another assay is MCF7 breast. The note with it: 10 µM.
The next assay deals with HCT-116 colon. The note with it: 10 µM unless noted.
The next assay has as its system HCC-2998 colon. The note with it: 10 µM unless noted.
A further assay deals with KM12 colon. Conditions: 10 µM unless noted.

Regarding `COc1ccc(Cn2c(Br)c3c(c2Br)-c2nc(NC(=O)c4ccc(OC)cc4)sc2CC3)cc1`, the growth in the assay on RPMI-8226 leukemia is 71.8%; with OVCAR-8 ovarian, 61.4%; in the assay with OVCAR-5 ovarian it was 79.4%; in the assay on OVCAR-4 ovarian it was 49.7%; with SK-OV-3 ovarian it was 72.9%; in the assay with IGROV1 ovarian, 38.2%. Further, the growth in the assay with OVCAR-3 ovarian was 88.6%; in the assay with HS 578T breast, 58.1%; with NCI/ADR-RES ovarian, 74.7%; with T-47D breast it was 68.7%; in the assay with BT-549 breast, 84.2%; with MDA-MB-435 melanoma, 61.8%. Further, the growth in the assay with SW-620 colon is 84%; with MCF7 breast, 78.5%; in the assay on HCT-116 colon, 75.9%; in the assay on HCC-2998 colon, 108%; in the assay with KM12 colon, 79.9%.
On to `Cc1nc(Nc2cn[nH]c2C(=O)Nc2ccc(CN3CCN(C)CC3)cc2)c2ccsc2n1`, for which the growth in the assay on RPMI-8226 leukemia is 79%; with OVCAR-8 ovarian, 102%; in the assay with OVCAR-5 ovarian it was 136%; in the assay with OVCAR-4 ovarian, 82.5%; in the assay with SK-OV-3 ovarian, 64.4%; in the assay on IGROV1 ovarian, 77.2%. The growth in the assay with OVCAR-3 ovarian was 91.3%; in the assay on HS 578T breast, 66.8%; in the assay with NCI/ADR-RES ovarian, 110%; with T-47D breast, 91.7%; with BT-549 breast, 88.5%; with MDA-MB-435 melanoma, 87.1%. Moreover, the growth with SW-620 colon is 114%; in the assay with MCF7 breast it was 59.9%; in the assay with HCT-116 colon, 52.4%; in the assay with HCC-2998 colon, 95.3%; in the assay with KM12 colon, 27.4%.
`COc1ccc(OC)c(N(CCN2C(=O)c3ccccc3C2=O)C(=O)CCl)c1`: the growth with RPMI-8226 leukemia was 32.9%; in the assay on OVCAR-8 ovarian, 65.6%; in the assay on OVCAR-5 ovarian, 65.9%; in the assay with OVCAR-4 ovarian it was -49.5% (active); in the assay with SK-OV-3 ovarian, 91.3%; in the assay on IGROV1 ovarian, -73.4% (active). For the same compound, the growth with OVCAR-3 ovarian was 14.6%; in the assay with HS 578T breast, 52.6%; with NCI/ADR-RES ovarian, 49.2%; with T-47D breast, 95.4%; with BT-549 breast it was 92.4%; with MDA-MB-435 melanoma, 81.5%. Moreover, the growth with SW-620 colon is 96.4%; with MCF7 breast, 78.8%; in the assay with HCT-116 colon, 89%; with HCC-2998 colon, 111%; in the assay with KM12 colon, -11.3% (active).
`CSc1nc2c(c(=O)[nH]1)N=C1c3ccccc3C(=O)C1C(c1ccc(F)cc1)N2` (stereo not drawn): the growth in the assay on RPMI-8226 leukemia was 68.4%; in the assay on OVCAR-8 ovarian, 78.9%; in the assay with OVCAR-5 ovarian it was 93.6%; in the assay with OVCAR-4 ovarian, 41.2%; with SK-OV-3 ovarian, 79.4%; with IGROV1 ovarian, 58.3%. The growth with OVCAR-3 ovarian is 21.7%; in the assay on HS 578T breast it was 66.8%; in the assay on NCI/ADR-RES ovarian, 57.5%; in the assay on T-47D breast, 72.9%; with BT-549 breast it was 97.2%; with MDA-MB-435 melanoma, -2.38% (active). Further, the growth with SW-620 colon was 54.5%; with MCF7 breast it was 40.4%; with HCT-116 colon, 48.4%; with HCC-2998 colon, 64.9%; in the assay on KM12 colon, 41.7%.
With `COc1ccc(-c2nc(-c3ccccc3)c(-c3ccccc3)[nH]2)cc1OC1CCCCC1`, the growth is 58.9% in the assay with RPMI-8226 leukemia; 86.7% with OVCAR-8 ovarian; 96.6% in the assay on OVCAR-5 ovarian; 74.2% in the assay with OVCAR-4 ovarian; 98.9% with SK-OV-3 ovarian; 102% in the assay on IGROV1 ovarian. In addition, the growth in the assay on OVCAR-3 ovarian is 72.6%; in the assay with HS 578T breast, 91.2%; in the assay with NCI/ADR-RES ovarian, 87.7%; in the assay on T-47D breast, 82.6%; with BT-549 breast, 118%; in the assay on MDA-MB-435 melanoma it was 84.8%. In addition, the growth in the assay with SW-620 colon is 88.8%; in the assay with MCF7 breast, 73.6%; with HCT-116 colon, 88.4%; with HCC-2998 colon, 90.8%; with KM12 colon, 89.3%.
In the case of `COc1ccc(C2Nc3ncnc(N)c3N=C3c4ccccc4C(=O)C32)cc1` (stereo not drawn), the growth in the assay on RPMI-8226 leukemia was 80%; in the assay on OVCAR-8 ovarian, 108%; in the assay on OVCAR-5 ovarian, 98.1%; in the assay with OVCAR-4 ovarian, 82.8%; with SK-OV-3 ovarian, 84.7%; with IGROV1 ovarian, 79.4%. The growth in the assay with OVCAR-3 ovarian is 83.9%; in the assay with HS 578T breast, 94.5%; in the assay with NCI/ADR-RES ovarian, 105%; in the assay on T-47D breast, 80.8%; in the assay with BT-549 breast, 94.3%; with MDA-MB-435 melanoma it was 96.9%. The growth was 103% with SW-620 colon; 95.5% in the assay on MCF7 breast; 95.7% in the assay with HCT-116 colon; 104% with HCC-2998 colon; 110% in the assay on KM12 colon.
Consider `CCOC(=O)C1=C(C)N=c2s/c(=C\c3ccccc3O)c(=O)n2C1c1ccc(OC)c2ccccc12` (stereo not drawn), for which the growth in the assay with RPMI-8226 leukemia was -15.1% (active); with OVCAR-8 ovarian it was 13.2%; in the assay on OVCAR-5 ovarian it was 51.6%; in the assay on OVCAR-4 ovarian, 38.6%; in the assay with SK-OV-3 ovarian, 61.7%; with IGROV1 ovarian, 16.3%. Moreover, the growth in the assay on OVCAR-3 ovarian is 10.1%; in the assay on HS 578T breast it was 10.4%; in the assay with NCI/ADR-RES ovarian, 48.3%; in the assay on T-47D breast, 23.3%; in the assay on BT-549 breast, 60.3%; with MDA-MB-435 melanoma, -76.6% (active). Besides, the growth in the assay on SW-620 colon is -78.2% (active); in the assay on MCF7 breast, -75.4% (active); in the assay on HCT-116 colon it was 11.6%; with HCC-2998 colon it was -86.7% (active); in the assay with KM12 colon, 8.88% (active).
For `COc1ccc(Cn2cc(Cn3cc(C=C4C(=O)NC(=O)NC4=O)c4ccccc43)nn2)cc1`, the growth was 83.8% with RPMI-8226 leukemia; 87.6% in the assay with OVCAR-8 ovarian; 71.7% in the assay with OVCAR-5 ovarian; 82.4% in the assay with OVCAR-4 ovarian; 75.3% in the assay on SK-OV-3 ovarian; 94.3% in the assay on IGROV1 ovarian. In addition, the growth in the assay with OVCAR-3 ovarian is 88.9%; with HS 578T breast, 82.6%; in the assay with NCI/ADR-RES ovarian, 84.1%; with T-47D breast, 64.3%; with BT-549 breast, 99.5%; in the assay on MDA-MB-435 melanoma it was 90.8%. For the same compound, the growth in the assay with SW-620 colon is 85.9%; in the assay with MCF7 breast it was 75.8%; in the assay on HCT-116 colon, 80.1%; in the assay on HCC-2998 colon it was 109%; in the assay with KM12 colon, 93%.
For the compound `COc1cc2c(cc1OC)C(=O)C(CC1CCN(C(=O)Nc3ccc(C)cc3)CC1)C2` (stereo not drawn), the growth in the assay on RPMI-8226 leukemia was 111%; in the assay with OVCAR-8 ovarian, 106%; in the assay on OVCAR-5 ovarian, 86.9%; in the assay on OVCAR-4 ovarian, 89.8%; in the assay on SK-OV-3 ovarian it was 98.5%; with IGROV1 ovarian, 96.1%. The growth in the assay with OVCAR-3 ovarian is 100%; in the assay with HS 578T breast, 82.1%; in the assay on NCI/ADR-RES ovarian, 99.6%; with T-47D breast, 89.1%; with BT-549 breast, 96.6%; with MDA-MB-435 melanoma it was 97.7%. The growth is 94.6% with SW-620 colon; 90.4% in the assay with MCF7 breast; 97.4% with HCT-116 colon; 116% with HCC-2998 colon; 94.3% in the assay with KM12 colon.
